Potency and activity change, negative = inhibition data for 42 compounds are collected here from PubChem BioAssay (Tox21).

SMILES strings stand for the structures. Inconclusive results are not listed. Values without a mark were called inactive. Active and inactive are the calls of the source. Calls follow the shape of the dose curve; as a rule, active = well fitted curve in the direction sought with a large enough effect in the repeat runs; inconclusive = weak or mixed curves; inactive = no such curve, though single readings can be large; an effect the other way counts as inactive or inconclusive.

Assay [1] addresses Cytochrome P450 2D6 (Homo sapiens) (UniProt P10635). The experiment in a line: Cytochrome P450 Family 2 Subfamily D Member 6 (CYP2D6) small molecule antagonists: luciferase reporter qHTS assay (AID 1671196). Also: nearly all actives have a fitted effect of over 50% in size. Also: potency is read from the fitted curve at half-maximal effect. As to activity change, negative = inhibition: series mostly up to about 120 µM. The method, boiled down:
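Test chemicals meet CYP2D6 plus proluciferin substrate (10 min, RT); NADPH regenerating solution then drives turnover for 1 h. Detection reagent halts the reaction; luminescence measured after 20 min.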

The target in assay [2] is Cytochrome P450 2C9 (Homo sapiens) (UniProt P11712). The experiment in a line: Cytochrome P450 Family 2 Subfamily C Member 9 (CYP2C9) small molecule antagonists: luciferase reporter qHTS assay (AID 1671198). Also: nearly all actives have a fitted effect of over 50% in size. Also: potency is read from the fitted curve at half-maximal effect. As to activity change, negative = inhibition: series mostly up to about 120 µM. The method in brief: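 Enzyme-substrate mix preincubated with compound 10 min at room temperature; reaction started with NADPH regeneration solution, 1 h 37C. Luminescent luciferin product read after 20 min detection reagent.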

In assay [3] the target is Cytochrome P450 1A2 (Homo sapiens) (UniProt P05177). The experiment in a line: Cytochrome P450 Family 1 Subfamily A Member 2 (CYP1A2) small molecule antagonists: luciferase reporter qHTS assay (AID 1671199). Also: nearly all actives have a fitted effect of over 50% in size. Also: potency is read from the fitted curve at half-maximal effect. As to activity change, negative = inhibition: series mostly up to about 120 µM. The method, boiled down:
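Steps: enzyme-substrate mix dispensed; test compounds and furafylline control pinned in; 10 min room temperature; NADPH regeneration solution added, 1 h; reaction stopped with luciferin detection reagent; luminescence read after 20 min.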

The target in assay [4] is Voltage-gated inwardly rectifying potassium channel KCNH2 (Homo sapiens) (UniProt Q12809). Kind of assay: Human Ether-a-go-go-Related Gene (hERG) channel small molecule antagonists: fluorescence cell-based qHTS assay (AID 1671200). Also: nearly all actives have a fitted effect of over 50% in size. Also: potency is read from the fitted curve at half-maximal effect.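 As to activity change, negative = inhibition: hERG-expressing U2OS cells given a thallium stimulus after FluxOR II dye loading; series mostly up to about 77 µM.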 The method, boiled down:
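Quantitative HTS in hERG-U2OS cells: thallium entry through the channel reports activity, read as continuous 480/540 nm fluorescence over 2 min after stimulus addition.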

The target of assay [5] is Cytochrome P450 3A4 (Homo sapiens) (UniProt P08684). Kind of assay: Cytochrome P450 Family 3 Subfamily A Member 4 (CYP3A4) small molecule antagonists: luciferase reporter qHTS assay (AID 1671201). The method, boiled down:
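Inhibition of CYP3A4 is measured as loss of light: the enzyme converts a proluciferin substrate to luciferin, detected luminescently. Reaction ran 1 h at room temperature with NADPH regeneration after a 10 min compound preincubation.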

The target in assay [6] is Cytochrome P450 2C19 (Homo sapiens) (UniProt P33261). The experiment in a line: Cytochrome P450 Family 2 Subfamily C Member 19 (CYP2C19) small molecule antagonists: luciferase reporter qHTS assay (AID 1671197). Also: nearly all actives have a fitted effect of over 65% in size. Also: potency is read from the fitted curve at half-maximal effect. As to activity change, negative = inhibition: series mostly up to about 120 µM. The method, boiled down:
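Relative luminescence units recorded 20 min after the detection reagent stopped a 1 h, 37C CYP2C19 reaction on proluciferin substrate, which was started by NADPH regeneration following 10 min room-temperature compound preincubation; ketoconazole positive control.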
% is scaled to controls: 0 for no effect and ±100 for the full control effect.

Sequence of Cytochrome P450 2C9 (Homo sapiens) (P11712 whole entry, looked up): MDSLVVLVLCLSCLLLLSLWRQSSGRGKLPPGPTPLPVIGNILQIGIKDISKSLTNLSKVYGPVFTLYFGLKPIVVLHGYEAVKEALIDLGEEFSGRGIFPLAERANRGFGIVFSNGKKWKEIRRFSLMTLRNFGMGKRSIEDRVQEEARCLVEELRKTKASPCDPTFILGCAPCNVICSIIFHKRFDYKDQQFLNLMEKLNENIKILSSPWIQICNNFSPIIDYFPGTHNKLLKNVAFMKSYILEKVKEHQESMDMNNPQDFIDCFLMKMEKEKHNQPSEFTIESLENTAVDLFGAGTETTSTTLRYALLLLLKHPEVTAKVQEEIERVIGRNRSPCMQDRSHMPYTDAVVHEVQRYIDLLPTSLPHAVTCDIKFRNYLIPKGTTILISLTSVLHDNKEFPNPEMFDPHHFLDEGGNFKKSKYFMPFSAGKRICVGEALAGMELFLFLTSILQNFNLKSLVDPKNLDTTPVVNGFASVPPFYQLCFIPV
Sequence of Cytochrome P450 1A2 (Homo sapiens) (P05177 whole entry, looked up): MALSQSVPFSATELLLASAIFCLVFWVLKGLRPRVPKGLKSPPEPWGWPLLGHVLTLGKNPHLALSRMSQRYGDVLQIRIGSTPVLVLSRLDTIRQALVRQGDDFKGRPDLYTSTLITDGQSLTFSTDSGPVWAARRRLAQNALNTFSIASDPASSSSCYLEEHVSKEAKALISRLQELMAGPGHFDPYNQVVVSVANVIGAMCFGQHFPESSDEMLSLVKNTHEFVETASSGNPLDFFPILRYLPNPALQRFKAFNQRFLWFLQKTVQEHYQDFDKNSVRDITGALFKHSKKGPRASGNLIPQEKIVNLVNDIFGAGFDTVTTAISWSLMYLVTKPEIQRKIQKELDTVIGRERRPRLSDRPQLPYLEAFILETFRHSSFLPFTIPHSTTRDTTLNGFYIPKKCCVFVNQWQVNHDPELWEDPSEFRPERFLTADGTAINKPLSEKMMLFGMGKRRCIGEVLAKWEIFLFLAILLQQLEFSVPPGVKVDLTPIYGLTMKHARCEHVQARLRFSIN
Sequence of Voltage-gated inwardly rectifying potassium channel KCNH2 (Homo sapiens) (Q12809 whole entry, looked up): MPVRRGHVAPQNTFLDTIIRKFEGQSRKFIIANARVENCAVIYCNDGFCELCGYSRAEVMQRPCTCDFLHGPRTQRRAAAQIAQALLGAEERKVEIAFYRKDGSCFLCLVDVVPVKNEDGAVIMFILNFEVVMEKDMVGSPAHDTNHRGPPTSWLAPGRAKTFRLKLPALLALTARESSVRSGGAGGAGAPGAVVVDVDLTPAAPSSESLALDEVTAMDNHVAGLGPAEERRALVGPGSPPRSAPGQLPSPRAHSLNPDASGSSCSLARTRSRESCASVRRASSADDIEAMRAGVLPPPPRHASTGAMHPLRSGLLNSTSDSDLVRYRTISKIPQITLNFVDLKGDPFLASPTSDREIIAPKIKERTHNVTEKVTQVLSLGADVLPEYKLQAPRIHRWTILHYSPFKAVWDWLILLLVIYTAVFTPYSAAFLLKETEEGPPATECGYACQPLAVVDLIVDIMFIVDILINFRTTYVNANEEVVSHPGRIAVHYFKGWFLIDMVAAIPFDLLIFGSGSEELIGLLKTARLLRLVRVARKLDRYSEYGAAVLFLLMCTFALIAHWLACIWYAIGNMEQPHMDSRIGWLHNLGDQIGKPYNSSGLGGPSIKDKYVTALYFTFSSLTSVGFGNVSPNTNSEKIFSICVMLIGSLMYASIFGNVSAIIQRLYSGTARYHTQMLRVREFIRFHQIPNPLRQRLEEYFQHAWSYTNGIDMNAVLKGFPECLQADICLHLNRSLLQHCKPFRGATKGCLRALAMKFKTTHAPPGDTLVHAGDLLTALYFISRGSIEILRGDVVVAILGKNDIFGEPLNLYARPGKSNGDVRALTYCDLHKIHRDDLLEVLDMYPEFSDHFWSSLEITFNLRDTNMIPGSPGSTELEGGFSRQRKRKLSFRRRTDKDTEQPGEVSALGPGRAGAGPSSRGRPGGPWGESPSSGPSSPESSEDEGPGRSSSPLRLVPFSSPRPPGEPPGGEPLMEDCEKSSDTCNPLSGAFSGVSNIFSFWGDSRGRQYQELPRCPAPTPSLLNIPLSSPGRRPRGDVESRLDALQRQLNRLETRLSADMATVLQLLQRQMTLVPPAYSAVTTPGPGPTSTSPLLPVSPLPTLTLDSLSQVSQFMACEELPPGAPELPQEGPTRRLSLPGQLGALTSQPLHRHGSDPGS
Sequence of Cytochrome P450 2D6 (Homo sapiens) (P10635 whole entry, looked up): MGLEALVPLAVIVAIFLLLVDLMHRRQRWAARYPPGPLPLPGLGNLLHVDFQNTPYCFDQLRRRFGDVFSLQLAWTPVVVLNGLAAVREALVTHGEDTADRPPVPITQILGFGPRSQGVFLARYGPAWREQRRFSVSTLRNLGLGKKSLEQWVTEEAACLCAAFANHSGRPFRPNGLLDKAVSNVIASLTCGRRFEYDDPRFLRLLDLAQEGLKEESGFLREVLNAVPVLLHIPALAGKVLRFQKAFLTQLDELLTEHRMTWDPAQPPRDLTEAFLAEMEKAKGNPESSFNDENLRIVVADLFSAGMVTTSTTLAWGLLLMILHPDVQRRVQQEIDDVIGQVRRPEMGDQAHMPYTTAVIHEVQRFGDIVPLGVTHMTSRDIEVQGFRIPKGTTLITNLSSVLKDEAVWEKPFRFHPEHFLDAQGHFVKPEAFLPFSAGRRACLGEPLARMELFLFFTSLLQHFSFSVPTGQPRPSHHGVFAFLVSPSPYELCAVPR
Sequence of Cytochrome P450 3A4 (Homo sapiens) (P08684 whole entry, looked up): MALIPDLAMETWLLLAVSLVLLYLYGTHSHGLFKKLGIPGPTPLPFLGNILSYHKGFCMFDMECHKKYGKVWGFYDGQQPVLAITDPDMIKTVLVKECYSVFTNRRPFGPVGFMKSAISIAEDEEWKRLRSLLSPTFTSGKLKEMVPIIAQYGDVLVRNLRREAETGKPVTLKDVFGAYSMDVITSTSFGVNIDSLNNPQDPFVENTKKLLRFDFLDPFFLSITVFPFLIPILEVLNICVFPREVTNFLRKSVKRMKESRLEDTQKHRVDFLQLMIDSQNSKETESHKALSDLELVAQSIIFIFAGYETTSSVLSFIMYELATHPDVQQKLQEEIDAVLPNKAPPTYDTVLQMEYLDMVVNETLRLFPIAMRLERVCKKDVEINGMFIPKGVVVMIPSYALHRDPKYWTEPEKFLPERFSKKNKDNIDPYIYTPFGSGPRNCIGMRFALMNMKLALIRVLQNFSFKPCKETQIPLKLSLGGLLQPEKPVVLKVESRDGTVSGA
Sequence of Cytochrome P450 2C19 (Homo sapiens) (P33261 whole entry, looked up): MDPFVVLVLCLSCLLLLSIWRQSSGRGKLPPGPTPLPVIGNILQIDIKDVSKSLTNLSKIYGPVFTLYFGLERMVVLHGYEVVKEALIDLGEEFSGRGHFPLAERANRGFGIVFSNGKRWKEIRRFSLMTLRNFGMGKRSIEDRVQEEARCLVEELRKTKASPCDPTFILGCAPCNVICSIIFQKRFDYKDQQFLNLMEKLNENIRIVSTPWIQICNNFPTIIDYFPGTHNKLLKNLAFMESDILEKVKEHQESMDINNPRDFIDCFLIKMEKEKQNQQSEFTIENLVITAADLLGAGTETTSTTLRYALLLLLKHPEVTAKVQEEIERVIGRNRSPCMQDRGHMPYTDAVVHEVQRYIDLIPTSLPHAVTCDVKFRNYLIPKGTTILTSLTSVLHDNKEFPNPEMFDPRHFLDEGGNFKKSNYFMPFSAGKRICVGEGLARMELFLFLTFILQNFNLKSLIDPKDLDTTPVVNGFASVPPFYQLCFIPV

Regarding `Cc1cc(NS(=O)(=O)c2ccc(N)cc2)nc(C)n1`, the Potency entry in assay [1], in assay [2], in assay [3], in assay [4] and in assay [5] was “inactive” each time.
With `COC(=O)c1ccc2cc(C(=O)OC)ccc2c1`, the activity change, negative = inhibition in assay [1] was -8.11% [at 23.6 µM]; in assay [4], 9.84% [at 15.8 µM]. The Potency entry in assay [2] is “inactive”. The Potency in assay [3] is 2.58 µM (active).
For `CC[C@H]1CC[C@H](NCc2cc3c(cc2OC)[C@H]2C[C@H]2C(=O)N3C)[C@H](c2ccccc2)N1`, in assay [1], the Potency was 7.1 µM (active). Moreover, the Potency result in assay [6] and in assay [4] was “inactive” throughout.
With `CC(C)Nc1nc(N)nc(Cl)n1`, the Potency result in assay [1], in assay [6] and in assay [4] was “inactive” throughout.
With `OCc1c2ccccc2cc2ccccc12`, the Potency entry in assay [1] and in assay [4] was “inactive” each time. The Potency in assay [2] is 22.5 µM (active); in assay [3] it was 0.897 µM (active).
With `CN1CCN(C2=Nc3cc(F)ccc3Cc3ccccc32)CC1`, the Potency in assay [1] was 4.9 µM (active). Further, the Potency result in assay [6] and in assay [4] was “inactive” each time.
In the case of `CCCCCCC`, the Potency result in assay [1], in assay [2], in assay [3], in assay [4] and in assay [5] was “inactive” in each case.
Take `Cc1nnc(SCC2=C(C(=O)O)N3C(=O)[C@@H](NC(=O)Cn4cnnn4)[C@H]3SC2)s1`: the Potency result in assay [1], in assay [6], in assay [4] and in assay [5] was “inactive” throughout.
As for `ICCc1ccccc1`, the Potency was 6.95 µM (active) in assay [1] and 78 µM (active) in assay [6]. Besides, the Potency entry in assay [4] and in assay [5] was “inactive” throughout.
As for `CCCC(CCC)(C(=O)OCC)C(=O)OCC`, the Potency entry in assay [1], in assay [6] and in assay [4] was “inactive” in each case.
On to `O=C(O)CN(CCN(CC(=O)O)CC(=O)O)CCN(CC(=O)O)CC(=O)O`, for which the activity change, negative = inhibition in assay [1] was -5.69% [at 23.6 µM]; in assay [6] it was 49.7% [at 23.6 µM]; in assay [4], 6.28% [at 15.8 µM]; in assay [5], 10.1% [at 23.6 µM]. Moreover, in assay [3], the Potency entry is “inactive”.
For the compound `CCN(CCCc1ccccc1)CCCc1ccccc1`, the Potency in assay [1] was 0.871 µM (active); in assay [3], 7.23 µM (active). Further, in assay [2], the Potency entry is “inactive”.
In the case of `CN1CCC[C@@H]1Cc1c[nH]c2ccc(CCS(=O)(=O)c3ccccc3)cc12`, the Potency entry in assay [6] and in assay [3] was “inactive” each time. The Potency in assay [2] was 17.4 µM (active).
Regarding `COc1ccc2nc(NC(=O)Nc3ccccc3)sc2c1`, the Potency entry in assay [1], in assay [4] and in assay [5] was “inactive” throughout. For the same compound, the Potency in assay [2] was 15.5 µM (active); in assay [3], 12.3 µM (active).
In the case of `CCCCNc1ccc(C(=O)OCCN(CC)CC)cc1`, the Potency in assay [1] is 3.89 µM (active). Moreover, the Potency entry in assay [5] is “inactive”.
On to `O=C1CCC(C2CCCCC2)CC1`, for which the Potency result in assay [1] and in assay [4] was “inactive” in each case.
As to `CC/C=C\CCOC(=O)CCCCC`, the Potency result in assay [1], in assay [4] and in assay [5] was “inactive” each time.
With `CC(=O)OC(C)OC(C)=O`, the Potency result in assay [1], in assay [2], in assay [4] and in assay [5] was “inactive” throughout.
As for `OCCN(CCO)c1ccccc1`, the Potency entry in assay [1], in assay [3] and in assay [5] was “inactive” each time.
Turning to `COC(=O)c1ccc(OC)cc1`, the Potency result in assay [1], in assay [2], in assay [4] and in assay [5] was “inactive” each time. In assay [3], the Potency was 35.6 µM (active).
For the compound `CC1(O)CSC(C)(O)CS1` (stereo not drawn), the Potency result in assay [1] and in assay [4] was “inactive” throughout. Moreover, the Potency in assay [3] is 39.9 µM (active).
`CC(C)CC(=O)OCc1ccccc1`: the Potency result in assay [1], in assay [3] and in assay [5] was “inactive” each time.
Regarding `CCCCN1C[C@H](O)[C@@H](O)[C@H](O)[C@H]1CO`, the Potency result in assay [1], in assay [2], in assay [3] and in assay [5] was “inactive” in each case.
On to `CC(Oc1c(Cl)cccc1Cl)C1=NCCN1` (stereo not drawn), for which the values for the Potency in assay [1] and in assay [3] were 4.9 µM (active) and 12.9 µM (active), respectively.
On to `CC(C)(C)C1CCCCC1=O` (stereo not drawn), for which the Potency result in assay [1], in assay [2], in assay [3], in assay [4] and in assay [5] was “inactive” in each case.
For `CN(C)C(=O)NC1(c2ccccc2)CCN(CCC[C@]2(c3ccc(Cl)c(Cl)c3)CCCN(C(=O)c3ccccc3)C2)CC1`, in assay [1], the Potency is 3.79 µM (active). Further, the Potency result in assay [3] was “inactive”.
On to `CCN(CC)C(=O)N(CC)CC`, for which the Potency result in assay [1], in assay [2], in assay [4] and in assay [5] was “inactive” in each case.
Turning to `OCCN(CCO)CCN(CCO)CCO`, the Potency result in assay [1], in assay [2], in assay [3] and in assay [5] was “inactive” in each case.
Turning to `CC1=NN(c2cc(Cl)c(S(=O)(=O)O)cc2Cl)C(=O)C1N=Nc1ccc(S(=O)(=O)O)cc1` (stereo not drawn), the Potency entry in assay [1], in assay [3], in assay [4] and in assay [5] was “inactive” in each case.
`O=C1CCCCC1C1CCCCC1` (stereo not drawn): the Potency entry in assay [1], in assay [2], in assay [3], in assay [4] and in assay [5] was “inactive” throughout.
Consider `O=C(Cl)c1cccc([N+](=O)[O-])c1`, for which the Potency result in assay [1], in assay [4] and in assay [5] was “inactive” each time. The Potency in assay [3] is 34.6 µM (active).
In the case of `O=c1[nH]cnc2c1ncn2[C@@H]1O[C@H](CO)[C@@H](O)[C@H]1O`, the Potency entry in assay [1], in assay [2], in assay [3], in assay [4] and in assay [5] was “inactive” in each case.
For `CCOC(=O)c1ccccc1O`, the Potency entry in assay [1], in assay [3], in assay [4] and in assay [5] was “inactive” in each case.
`CCC1(C)NC(=O)NC1=O` (stereo not drawn): the Potency entry in assay [1] and in assay [5] was “inactive” throughout.
`CN(C)CCOc1ccccc1Cc1ccccc1`: the Potency entry in assay [1], in assay [2] and in assay [5] was “inactive” throughout.
Consider `O=C(O)C(=O)Cc1c[nH]c2ccccc12`, for which the Potency in assay [6] was 79.6 µM (active); in assay [2], 39.9 µM (active); in assay [3], 35.6 µM (active).
`CCN[C@H]1CN(CCCOC)S(=O)(=O)c2sc(S(N)(=O)=O)cc21`: the Potency entry in assay [1], in assay [3], in assay [4] and in assay [5] was “inactive” throughout.
For the compound `COc1ccccc1OCC(O)COC(N)=O` (stereo not drawn), the Potency entry in assay [1], in assay [2], in assay [3], in assay [4] and in assay [5] was “inactive” each time.
On to `NC(=O)NS(=O)(=O)c1ccc(Cl)cc1`, for which the Potency result in assay [1], in assay [2], in assay [3], in assay [4] and in assay [5] was “inactive” throughout.
As to `C=CC1CO1` (stereo not drawn), the Potency result in assay [1], in assay [2], in assay [4] and in assay [5] was “inactive” in each case.
Turning to `CNCCC(Oc1ccccc1OC)c1ccccc1` (stereo not drawn), the Potency was 0.977 µM (active) in assay [1] and 8.49 µM (active) in assay [4].
In the case of `CCOc1ccc2nc(N)sc2c1`, the figures for the Potency in assay [6], in assay [2] and in assay [3] were 22.3 µM (active), 31.5 µM (active) and 17.7 µM (active), respectively.
